Test results from PubChem BioAssay.
A number with no mark means an inactive call. For some of these results: Measured potencies and affinities stand elsewhere. Active and inactive are the calls of the source. Unless noted, no rule for the calls is given here.

Experiments:
[1] = antimalarial activity against Dd2 strain (AID 2302;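 active = growth inhibition above 50% at the single 2 µM test dose, taken to imply half-maximal potency below 2 µM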;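 also: 0% = DMSO untreated growth and 100% = chloroquine plus artemisinin killed control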); conditions: P. falciparum Dd2 in RBCs, LDH growth readout, 72 h; at 2 µM; stronger effect = higher value
[2] = target: L-lactate dehydrogenase (Plasmodium falciparum (isolate CDC / Honduras)) (UniProt Q27743); test: PfLDH activity inhibition – cell lysate, 3D7 strain, counter-screen for P. falciparum growth inhibition project (AID 2304);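 also: 0% = vehicle and 100% = reference inhibitor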; conditions: P. falciparum 3D7 crude extract, LDH APAD/NBT absorbance; at 2 µM; stronger effect = higher value
[3] = inhibition of 3D7 malaria parasite growth – strain 3D7 (AID 2306);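 also: 0% = DMSO wells and 100% = chloroquine plus artemisinin control wells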; conditions: P. falciparum 3D7 erythrocytic growth, LDH absorbance, 72 h; at 2 µM; stronger effect = higher value
[4] = target: Calcium-dependent protein kinase 1 (Plasmodium falciparum (isolate 3D7)) (UniProt P62344); test: PfCDPK1 kinase inhibitors, biochemical, TCAMS library (AID 1159585; cut-off not given, nearly all actives have IC50 up to about 0.98 µM;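 also: inhibitors leave more ATP so luminescence rises with inhibition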); conditions: recombinant PfCDPK1, Kinase-Glo ATP depletion luminescence
[5] = target: Plasmodium falciparum protein kinase 6 (PK6, PF3D7_1337100) (UniProt Q8IDW1); test: PfPK6 kinase inhibitors, biochemical, TCAMS library (AID 1159586); conditions: recombinant PfPK6, Kinase-Glo ATP depletion luminescence
[6] = target: Protein kinase 7 (PK7), Plasmodium falciparum 3D7 (PF3D7_0213400) (UniProt Q7YTF7); test: inhibition of Plasmodium PK7 catalytic activity – biochemical, TCAMS antimalarial set, Kinase-Glo luminescence (AID 1159587); conditions: recombinant PfPK7, Kinase-Glo ATP depletion luminescence
[7] = target: Calcium-dependent protein kinase 4 (Plasmodium falciparum (isolate 3D7)) (UniProt Q8IBS5); test: PfCDPK4 kinase inhibitors, biochemical, TCAMS library (AID 1159588; cut-off not given, nearly all actives have IC50 up to about 0.91 µM); conditions: recombinant PfCDPK4, Kinase-Glo ATP depletion luminescence
Calcium-dependent protein kinase 4 (Plasmodium falciparum (isolate 3D7)), sequence (Q8IBS5 whole entry, looked up): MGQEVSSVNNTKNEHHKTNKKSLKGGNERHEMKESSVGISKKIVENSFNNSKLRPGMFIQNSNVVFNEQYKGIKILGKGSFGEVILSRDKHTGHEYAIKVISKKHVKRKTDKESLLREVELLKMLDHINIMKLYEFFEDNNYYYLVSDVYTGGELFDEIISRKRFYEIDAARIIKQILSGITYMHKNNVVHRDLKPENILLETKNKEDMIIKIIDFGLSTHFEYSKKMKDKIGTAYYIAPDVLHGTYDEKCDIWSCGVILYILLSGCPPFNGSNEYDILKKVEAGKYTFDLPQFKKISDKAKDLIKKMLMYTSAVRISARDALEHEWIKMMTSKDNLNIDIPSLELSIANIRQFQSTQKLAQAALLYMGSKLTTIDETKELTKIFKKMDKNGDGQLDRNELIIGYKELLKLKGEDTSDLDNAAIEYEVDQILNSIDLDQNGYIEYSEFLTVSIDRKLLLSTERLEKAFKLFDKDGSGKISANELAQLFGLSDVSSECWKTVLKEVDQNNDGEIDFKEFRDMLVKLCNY

L-lactate dehydrogenase (Plasmodium falciparum (isolate CDC / Honduras)), sequence (Q27743 whole entry, looked up): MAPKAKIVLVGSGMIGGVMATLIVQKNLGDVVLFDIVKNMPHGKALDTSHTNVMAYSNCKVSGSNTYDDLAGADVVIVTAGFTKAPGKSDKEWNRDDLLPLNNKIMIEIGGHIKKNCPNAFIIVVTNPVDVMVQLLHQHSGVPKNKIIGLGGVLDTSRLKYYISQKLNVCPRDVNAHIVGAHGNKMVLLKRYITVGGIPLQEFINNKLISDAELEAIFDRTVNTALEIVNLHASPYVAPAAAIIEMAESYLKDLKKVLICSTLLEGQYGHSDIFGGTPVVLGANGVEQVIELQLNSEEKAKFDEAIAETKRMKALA
Plasmodium falciparum protein kinase 6 (PK6, PF3D7_1337100), sequence (Q8IDW1 1-305): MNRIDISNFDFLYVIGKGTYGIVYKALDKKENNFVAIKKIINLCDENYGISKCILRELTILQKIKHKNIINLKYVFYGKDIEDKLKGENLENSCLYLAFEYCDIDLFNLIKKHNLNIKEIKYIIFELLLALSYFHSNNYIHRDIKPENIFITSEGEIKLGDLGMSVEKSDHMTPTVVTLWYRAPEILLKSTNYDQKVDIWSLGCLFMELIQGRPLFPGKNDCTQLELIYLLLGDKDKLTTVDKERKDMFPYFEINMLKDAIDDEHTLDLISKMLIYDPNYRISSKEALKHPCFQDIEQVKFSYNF
Protein kinase 7 (PK7), Plasmodium falciparum 3D7 (PF3D7_0213400), sequence (Q7YTF7 1-343): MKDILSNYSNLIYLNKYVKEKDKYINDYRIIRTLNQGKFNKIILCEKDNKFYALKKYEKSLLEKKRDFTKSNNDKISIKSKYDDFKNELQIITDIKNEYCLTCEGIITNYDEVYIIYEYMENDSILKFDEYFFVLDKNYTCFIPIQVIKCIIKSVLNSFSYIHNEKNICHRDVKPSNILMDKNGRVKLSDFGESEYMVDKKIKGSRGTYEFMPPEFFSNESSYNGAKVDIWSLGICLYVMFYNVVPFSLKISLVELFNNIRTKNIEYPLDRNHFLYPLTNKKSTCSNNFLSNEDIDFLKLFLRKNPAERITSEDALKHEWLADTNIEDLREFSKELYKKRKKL
Calcium-dependent protein kinase 1 (Plasmodium falciparum (isolate 3D7)), sequence (P62344 whole entry, looked up): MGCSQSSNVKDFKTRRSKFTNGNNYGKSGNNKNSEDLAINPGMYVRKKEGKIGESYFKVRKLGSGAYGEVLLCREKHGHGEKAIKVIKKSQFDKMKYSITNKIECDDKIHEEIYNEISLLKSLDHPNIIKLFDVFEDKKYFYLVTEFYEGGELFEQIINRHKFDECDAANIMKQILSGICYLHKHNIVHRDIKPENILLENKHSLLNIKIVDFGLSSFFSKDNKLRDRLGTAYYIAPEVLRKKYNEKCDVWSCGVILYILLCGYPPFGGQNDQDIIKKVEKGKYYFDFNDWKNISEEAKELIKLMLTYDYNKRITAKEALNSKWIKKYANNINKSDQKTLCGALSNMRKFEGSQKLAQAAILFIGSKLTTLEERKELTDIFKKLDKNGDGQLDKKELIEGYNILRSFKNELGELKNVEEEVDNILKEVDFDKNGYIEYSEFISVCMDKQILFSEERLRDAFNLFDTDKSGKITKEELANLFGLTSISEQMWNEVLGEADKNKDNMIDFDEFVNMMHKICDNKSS

NC(N)=NC(=O)Nc1cc(F)c(Cl)c(Cl)c1
growth inhibition [1]: 101% (active)
inhibition [2]: 2%
growth inhibition [3]: 101% (active)
outcome [4]: inactive
outcome [5]: inactive
outcome [6]: inactive
outcome [7]: inactive

CCOc1cc(Cc2cnc(N)nc2N)ccc1OC
growth inhibition [1]: -4%
inhibition [2]: -1%
growth inhibition [3]: 88% (active)
outcome [4]: inactive
outcome [5]: inactive
outcome [6]: inactive
outcome [7]: inactive

Nc1nc(N)c2c(ccc3nn(Cc4ccccc4)cc32)n1
growth inhibition [1]: 88% (active)
inhibition [2]: 0%
growth inhibition [3]: 97% (active)
outcome [4]: inactive
outcome [5]: inactive
outcome [6]: inactive
outcome [7]: inactive

c1ccc2c(NCCOCCNc3c4ccccc4nc4ccccc34)c3ccccc3nc2c1
growth inhibition [1]: -1%
inhibition [2]: 5%
growth inhibition [3]: 94% (active)
outcome [4]: inactive
outcome [5]: inactive
outcome [6]: inactive
outcome [7]: inactive

COc1cc(Cc2cnc(N)nc2N)cc(OCCCCNS(=O)(=O)C(F)(F)F)c1OC
growth inhibition [1]: -5%
inhibition [2]: 7%
growth inhibition [3]: 84% (active)
outcome [4]: inactive
outcome [5]: inactive
outcome [6]: inactive
outcome [7]: inactive

CC(C)CNc1nc(N)nc2ccc3c(ccn3CC(C)C)c12
growth inhibition [1]: 51% (active)
inhibition [2]: -7%
growth inhibition [3]: 99% (active)
outcome [4]: inactive
outcome [5]: inactive
outcome [6]: inactive
outcome [7]: inactive

COc1ccc(OC)c(CC2c3ccc(Br)c(O)c3CCN2C)c1 (stereo not drawn)
growth inhibition [1]: 97% (active)
inhibition [2]: -7%
growth inhibition [3]: 98% (active)
outcome [4]: inactive
outcome [5]: inactive
outcome [6]: inactive
outcome [7]: inactive

c1ccc2c(CNCCCN3CCN(CCCNCc4c5ccccc5cc5ccccc45)CC3)c3ccccc3cc2c1
growth inhibition [1]: 100% (active)
inhibition [2]: 0%
growth inhibition [3]: 101% (active)
outcome [4]: inactive
outcome [5]: inactive
outcome [6]: inactive
outcome [7]: inactive

CC(=NNC(=S)NCCc1ccccn1)c1ccccn1
growth inhibition [1]: 95% (active)
inhibition [2]: -3%
growth inhibition [3]: 100% (active)
outcome [4]: inactive
outcome [5]: inactive
outcome [6]: inactive
outcome [7]: inactive

NC(N)=NC(=O)Nc1ccc(Cl)c([N+](=O)[O-])c1
growth inhibition [1]: 9%
inhibition [2]: -8%
growth inhibition [3]: 97% (active)
outcome [4]: inactive
outcome [5]: inactive
outcome [6]: inactive
outcome [7]: inactive

CCN(CC)CCCN(CCCN(CC)CC)c1cc(C)nc(Nc2ccc(Br)cc2)n1
growth inhibition [1]: 40%
inhibition [2]: 6%
growth inhibition [3]: 101% (active)
outcome [4]: inactive
outcome [5]: inactive
outcome [6]: inactive
outcome [7]: inactive

CCCN(c1ccc(O)c(CN2CCCCC2)c1)c1ccc([N+](=O)[O-])cn1
growth inhibition [1]: 96% (active)
inhibition [2]: 4%
growth inhibition [3]: 99% (active)
outcome [4]: inactive
outcome [5]: inactive
outcome [6]: inactive
outcome [7]: inactive

CCCCCCCc1c(C)[nH]c2ccc(F)cc2c1=O
growth inhibition [1]: 96% (active)
inhibition [2]: -5%
growth inhibition [3]: 98% (active)
outcome [4]: inactive
outcome [5]: inactive
outcome [6]: inactive
outcome [7]: inactive

COc1cc(Cc2cnc3nc(N)nc(N)c3c2C)cc(OC)c1OC
growth inhibition [1]: 98% (active)
inhibition [2]: 1%
growth inhibition [3]: 95% (active)
outcome [4]: inactive
outcome [5]: inactive
outcome [6]: inactive
outcome [7]: inactive

Cc1ccc(Cc2cccc3nc(N)nc(N)c23)cc1
growth inhibition [1]: 0%
inhibition [2]: -2%
growth inhibition [3]: 92% (active)
outcome [4]: inactive
outcome [5]: inactive
outcome [6]: inactive
outcome [7]: inactive

COc1cc(Cc2cnc(N)nc2N)cc(OCCCC#N)c1OC
growth inhibition [1]: -1%
inhibition [2]: -3%
growth inhibition [3]: 86% (active)
outcome [4]: inactive
outcome [5]: inactive
outcome [6]: inactive
outcome [7]: inactive

Cc1nc(C)c(-c2ccc(Oc3ccc(OC(F)(F)F)cc3)cc2)c(OC(=O)c2ccc(CN(C)C)cc2)c1Cl
growth inhibition [1]: 98% (active)
inhibition [2]: 6%
growth inhibition [3]: 98% (active)
outcome [4]: inactive
outcome [5]: inactive
outcome [6]: inactive
outcome [7]: inactive

c1ccc(CN2CCN(CCCCNc3c4ccccc4nc4ccccc34)CC2)cc1
growth inhibition [1]: 101% (active)
inhibition [2]: -6%
growth inhibition [3]: 102% (active)
outcome [4]: inactive
outcome [5]: inactive
outcome [6]: inactive
outcome [7]: inactive

CCNCCCC(C)Nc1ccnc2cc(Cl)ccc12 (stereo not drawn)
growth inhibition [1]: -3%
inhibition [2]: 0%
growth inhibition [3]: 100% (active)
outcome [4]: inactive
outcome [5]: inactive
outcome [6]: inactive
outcome [7]: inactive

CC(=O)Nc1ccc(OCCCCCOc2ccc(NC(C)=O)cc2Cl)c(Cl)c1
growth inhibition [1]: 0%
inhibition [2]: -7%
growth inhibition [3]: 93% (active)
outcome [4]: inactive
outcome [5]: inactive
outcome [6]: inactive
outcome [7]: inactive

COc1ccc(Cc2c(Cl)nc3nc(N)nc(N)c3c2C)cc1
growth inhibition [1]: 3%
inhibition [2]: 6%
growth inhibition [3]: 94% (active)
outcome [4]: inactive
outcome [5]: inactive
outcome [6]: inactive
outcome [7]: inactive

O=c1c2ccc(Sc3ccccn3)cc2n(-c2ccccc2)c2cc(Sc3ccccn3)ccc12
growth inhibition [1]: 70% (active)
inhibition [2]: -3%
growth inhibition [3]: 89% (active)
outcome [4]: inactive
outcome [5]: inactive
outcome [6]: inactive
outcome [7]: inactive

COc1cc(Cc2cnc(N)nc2N)cc(OCCCCc2ccc([N+](=O)[O-])cc2)c1OC
growth inhibition [1]: 4%
inhibition [2]: -10%
growth inhibition [3]: 88% (active)
outcome [4]: inactive
outcome [5]: inactive
outcome [6]: inactive
outcome [7]: inactive

Cc1cc(=O)c(-c2ccc(Oc3ccc(OC(F)(F)F)cc3)cc2)c(C)[nH]1
growth inhibition [1]: 61% (active)
inhibition [2]: 0%
growth inhibition [3]: 93% (active)
outcome [4]: inactive
outcome [5]: inactive
outcome [6]: inactive
outcome [7]: inactive

Cc1cccc(-c2c(C)nc(N)nc2N)c1
growth inhibition [1]: -9%
inhibition [2]: -6%
growth inhibition [3]: 88% (active)
outcome [4]: inactive
outcome [5]: inactive
outcome [6]: inactive
outcome [7]: inactive

CCc1ccc(Cc2cnc3nc(N)nc(N)c3c2C)cc1
growth inhibition [1]: -1%
inhibition [2]: 0%
growth inhibition [3]: 97% (active)
outcome [4]: inactive
outcome [5]: inactive
outcome [6]: inactive
outcome [7]: inactive

CCC(=C(CC)c1ccc(O)c(CNC2CCCCC2)c1)c1ccc(O)c(CNC2CCCCC2)c1
growth inhibition [1]: 100% (active)
inhibition [2]: -1%
growth inhibition [3]: 100% (active)
outcome [4]: inactive
outcome [5]: inactive
outcome [6]: inactive
outcome [7]: inactive

Cc1[nH]c(C)c(-c2ccc(Oc3ccc(Cl)cc3)cc2)c(=O)c1Cl
growth inhibition [1]: 16%
inhibition [2]: -3%
growth inhibition [3]: 91% (active)
outcome [4]: inactive
outcome [5]: inactive
outcome [6]: inactive
outcome [7]: inactive

Cc1nc(N)nc(N)c1-c1cc(Cl)c(Cl)c(Cl)c1
growth inhibition [1]: 0%
inhibition [2]: 2%
growth inhibition [3]: 97% (active)
outcome [4]: inactive
outcome [5]: inactive
outcome [6]: inactive
outcome [7]: inactive

CN1CCN(c2ccc3nc(-c4ccc5nc(-c6ccc([N+](=O)[O-])c(N)c6)[nH]c5c4)[nH]c3c2)CC1
growth inhibition [1]: 101% (active)
inhibition [2]: -7%
growth inhibition [3]: 100% (active)
outcome [4]: inactive
outcome [5]: inactive
outcome [6]: inactive
outcome [7]: inactive

Cc1[nH]c(C)c(-c2ccc(Oc3cccc(OC(F)(F)F)c3)cc2)c(=O)c1Cl
growth inhibition [1]: 97% (active)
inhibition [2]: -1%
growth inhibition [3]: 97% (active)
outcome [4]: inactive
outcome [5]: inactive
outcome [6]: inactive
outcome [7]: inactive

NC(N)=NC(=O)Nc1ccc(Cl)c(C(F)(F)F)c1
growth inhibition [1]: 13%
inhibition [2]: 3%
growth inhibition [3]: 100% (active)
outcome [4]: inactive
outcome [5]: inactive
outcome [6]: inactive
outcome [7]: inactive

COCCOCCOCCn1ccc2c3c(N)nc(N)nc3ccc21
growth inhibition [1]: 0%
inhibition [2]: -10%
growth inhibition [3]: 97% (active)
outcome [4]: inactive
outcome [5]: inactive
outcome [6]: inactive
outcome [7]: inactive

CN(Cc1cnc2nc(N)nc(N)c2n1)c1ccc(C(=O)N[C@H](CCC(=O)OC(C)(C)C)C(=O)N[C@@H](CCC(=O)OC(C)(C)C)C(=O)OC(C)(C)C)cc1
growth inhibition [1]: 1%
inhibition [2]: -6%
growth inhibition [3]: 85% (active)
outcome [4]: inactive
outcome [5]: inactive
outcome [6]: inactive
outcome [7]: inactive
